The whole screen tested about 290,000 compounds, of which about 890 (0.31%) were called active. Cut-off read from the data, not from the text of the source: active = inhibition mostly above about 52% (no sharp cut-off); inactive = mostly below about 76%. Shown is part of a subset that was picked to be rich in actives.
Assay: cell-free HIV fusion peptide-binding blockers – biochemical, uHTS, fluorescence dequenching, primary screen (AID 1986)
Conditions: 30 min, stronger effect = higher value
[1] = measured here: repeat confirmation average inhibition, at 18.6 µM

| Compound | inhibition (at 20 µM) | inhibition [1] |
| --- | --- | --- |
| Cc1ccc(-c2cc(-c3ccco3)c3c(N)c(C(=O)NN)oc3n2)cc1 | 60.5% (inactive) | 7.9% |
| COc1cc(-c2ccc(Nc3ccccc3C(=O)O)c(OC)c2)ccc1Nc1ccccc1C(=O)O | 61% (active) | – |
| COc1ccc(-c2nn(-c3ccccc3)cc2C(=O)N/N=C/c2ccc([N+](=O)[O-])o2)cc1 | 55.9% (inactive) | 0.9% |
| CCCCOC(=O)Cn1c2ccc(OC)cc2c2nc3ccccc3nc21 | 53.3% (active) | 57.8% |
| COc1cc(NC(=O)C2CC(=O)NC3=C2C(=O)CCC3)c(OC)cc1Cl (stereo not given) | -1.9% (inactive) | – |
| O=C(O)C(c1ccccc1)N1C(=O)/C(=C/c2cccs2)SC1=S (stereo not given) | 14.3% (inactive) | – |
| Fc1ccc(N2CCN(C(c3cccs3)c3nnnn3CCc3ccccc3)CC2)cc1 (stereo not given) | -1.4% (inactive) | – |
| COc1cccc(/C=N/n2c(C3CCCCC3)n[nH]c2=S)c1 | 0.5% (inactive) | – |
| Cc1cc(OCC(=O)NCc2cccnc2)c2c(C)c(Cc3ccccc3)c(=O)oc2c1 | 1.1% (inactive) | – |
| O=C(c1cc(S(=O)(=O)N2CCCCC2)ccc1Cl)N1CCOCC1 | 0.1% (inactive) | – |
| CCCCC(CCC(=O)O)(C(=O)OCC)c1csc(Nc2ccc(C)cc2)n1 (stereo not given) | 13.4% (inactive) | – |
| COc1cc(/C=C2/C(=N)N3C(=NC2=O)SN=C3S(=O)(=O)C(C)C)ccc1OS(=O)(=O)c1ccccc1 | 71.6% (active) | – |
| N=C1S/C(=C\c2ccco2)C(=O)N1c1nccs1 | 51.1% (active) | – |
| O=C1CCC(C(=O)Nc2cc(C(F)(F)F)ccc2-n2cncn2)=NN1 | -0.2% (inactive) | – |
| CC(C)(C)n1nnnc1CN1CCN2CCCC2C1 (stereo not given) | 1.1% (inactive) | – |
| CCCN(C(=O)COc1ccc(Cl)cc1Cl)c1c(N)n(Cc2ccccc2)c(=O)[nH]c1=O | 5.9% (inactive) | – |
| O=c1c2ccccc2c(/C=N/NS(=O)(=O)c2ccccc2)c(O)n1-c1ccccn1 | 109% (active) | 78.3% |
| COC(=O)c1ccc(=O)c2nc3/c(=C/O)c(O)cc(=O)c3[nH]c12 | 56.3% (active) | – |
| COc1ccc(/C=C2\N=C(c3ccc(C)cc3)OC2=O)cc1 | 1.1% (inactive) | – |
| Cc1ccc(N=C2NC(=O)/C(=C/c3cn(C)c4ccccc34)S2)cc1C | 74.7% (active) | 73.2% |
| CN(CC(=O)Nc1ccc(F)c(F)c1F)c1ncnc2sccc12 | 0.3% (inactive) | – |
| CC(=O)c1ccc(-n2nnnc2SCC(=O)Nc2sc(C)c(C)c2C#N)cc1 | 6.6% (inactive) | – |

| Compound | inhibition (at 20 µM) | inhibition [1] |
| --- | --- | --- |
| O=C1c2ccccc2C(=O)N1Cc1cc(Cl)c(O)c([N+](=O)[O-])c1 | -1.1% (inactive) | – |
| CCOC(=O)C1=C(C)NC(=O)NC1c1ccc(OCC(=O)OC)c(OC)c1 (stereo not given) | -0.4% (inactive) | – |
| CNC(=S)N1CCN(S(=O)(=O)c2ccc3ccccc3c2)CC1 | -0.9% (inactive) | – |
| COc1ccc(OC)c(/C=N/NC(=O)CNC(=O)c2cccc3ccccc23)c1 | -1.3% (inactive) | – |
| O=C(N=c1ccn(-c2nc3ccccc3nc2NS(=O)(=O)c2ccc(Cl)cc2)cc1)c1ccccc1Cl | 102% (active) | – |
| COC(=O)Cn1ncc(N2C3CC(CC(C)(C)C3)C2C)c(Cl)c1=O (stereo not given) | 1.1% (inactive) | – |
| Cc1ccc(O)c(N=Cc2cc(Cc3ccccc3)cc([N+](=O)[O-])c2O)c1 | 58% (inactive) | 14.2% |
| COC1OC(COC(=O)c2ccccc2)C(OC(=O)c2ccccc2)C1OC(=O)c1ccccc1 (stereo not given) | -0.6% (inactive) | – |
| O=C(O)CN1C(=O)/C(=C/c2ccc(SCc3ccccc3)o2)SC1=S | 73.1% (active) | 105% |
| O=C(O)CCCN1C(=O)/C(=C\c2ccco2)SC1=S | 53% (inactive) | 3.5% |
| CC(C)NC(=O)/C(C#N)=C\c1ccc(N(C)C)c(Br)c1 | 0.3% (inactive) | – |
| O=C(COC(=O)c1ccc(S(=O)(=O)N2CCOCC2)cc1)NC1CCCC1 | 0.3% (inactive) | – |
| COc1cc(/C=C2\SC(=Nc3ccc(N4CCOCC4)cc3)N(C)C2=O)ccc1OC(C)C(=O)O (stereo not given) | 0.3% (inactive) | – |
| CC(C)c1ccc(S(=O)(=O)/N=C2/C=CC(=O)c3ccccc32)cc1 | 3.8% (inactive) | – |
| Cc1c(C(=O)NC(c2ccccn2)C(F)(F)F)oc2c(F)cccc12 (stereo not given) | 0.9% (inactive) | – |
| COc1cc(C=C(c2nc3ccccc3s2)c2nc3ccccc3s2)ccc1O | 8.2% (inactive) | – |
| COc1ccc(CCNC(=O)C2CCC(=O)N(CC3CCCCC3)C2)cc1 (stereo not given) | 0.4% (inactive) | – |
| CCOc1cccc(-c2nnc(SCC(=O)Nc3ccc(OC)c(OC)c3)n2N)c1 | -0.9% (inactive) | – |
| N#C/C(=C\c1ccc(N2CCOCC2)o1)C(=O)N1CCOCC1 | 53.5% (active) | 83.9% |
| CSc1cccc(NC(=O)c2nnn(Cc3ccccc3)c2N)c1 | -1.1% (inactive) | – |
| O=C(N/N=C/c1ccccn1)c1cc(C2CC2)[nH]n1 | -0.3% (inactive) | – |
| Cc1ccc(N/N=C/c2ccc3c(c2)OCCO3)cc1Cl | 2.7% (inactive) | – |

| Compound | inhibition (at 20 µM) | inhibition [1] |
| --- | --- | --- |
| O=C1NC(=S)S/C1=C\c1ccc(SCc2ccccc2)o1 | 72.3% (inactive) | 15.9% |
| O=C(Oc1ccc2c(c1)O/C(=C\c1ccncc1)C2=O)c1ccccc1 | 86.3% (inactive) | 3% |
| Cc1ccc([N+](=O)[O-])cc1S(=O)(=O)Nc1ccc(C(=O)N(C)C)cc1 | -0.4% (inactive) | – |
| COC(=O)c1c(C(=O)NCc2ccccc2)ncn1CC(O)COc1ccccc1 (stereo not given) | -0.4% (inactive) | – |
| O=C1NN(c2ccccc2)C(=O)/C1=C/c1ccc(Sc2ccc(Cl)cc2)o1 | 17.5% (inactive) | – |
| CCOC(=O)c1cnc2c(ccc3ccccc32)c1NCCN(C)C | -0.1% (inactive) | – |
| CC1CCCN(Cc2c(O)ccc3c2O/C(=C\c2ccco2)C3=O)C1 (stereo not given) | 35.5% (inactive) | – |
| COc1ccc(NS(=O)(=O)c2cccc(NC(=O)NC3CCCCC3)c2)cc1 | 2% (inactive) | – |
| N/C(=N\NC(=O)c1cccs1)c1cc2ccccc2oc1=O | 1.8% (inactive) | – |
| COc1ccccc1/C=C/C=C1N=C(/C=C/c2ccc(Cl)cc2)OC/1=O | 56.4% (inactive) | -0.4% |
| O=C1/C(=C/c2ccco2)Cc2ccccc21 | 29.3% (inactive) | – |
| O=C(O)c1cccc(N/N=C/c2ccc(OC(F)(F)F)cc2)c1 | 26.1% (inactive) | – |
| CCc1oc2ccccc2c1C(=O)c1cc(Br)c(O)c(Br)c1 | 57.5% (active) | 71.4% |
| Cc1cc(/C=C2/C(=O)N(C)C(=S)N2C)ccc1N1CCCC1 | 54.2% (active) | – |
| CCN(CC)CCN(Cc1cc2cc3c(cc2[nH]c1=O)OCCO3)C(=S)NC | 2.5% (inactive) | – |
| COc1cccc(-c2c(C(=O)N/N=C(\C)COc3ccccc3)nnn2-c2nonc2N)c1 | -1.6% (inactive) | – |
| O=C(NC(NC(=O)c1ccccc1)c1cccc([N+](=O)[O-])c1)c1ccccc1 | 4.1% (inactive) | – |
| CN1C(=O)/C(=C\c2ccc(N(C)C)cc2)OC1=S | 78.5% (active) | 83.9% |
| Nc1nnc(CC(=O)N/N=C/c2cc([N+](=O)[O-])cc(Br)c2O)s1 | 61.2% (active) | – |
| COC(=O)C1CCCCN1C(=O)c1cccc(OC2CCN(C(=O)C3CC3)CC2)c1 (stereo not given) | 1.5% (inactive) | – |
| Cc1ccccc1C(=NC(=O)c1ccccc1)c1ccccc1 | 0.6% (inactive) | – |
| CN(C(=O)c1ccc(S(=O)(=O)N(C)C)cc1)c1ccc2ccccc2c1 | -2% (inactive) | – |

| Compound | inhibition (at 20 µM) | inhibition [1] |
| --- | --- | --- |
| O=C(O)c1cccc(NC(=S)N/N=C/c2ccccc2OCc2ccc(Br)cc2)c1 | 65.6% (active) | – |
| CC(C)NC(=O)/C(C#N)=C/c1ccc(N(C)C)o1 | 82.3% (active) | 64.2% |
| COc1cc(C(=O)NCC(=O)N/N=C(/C)c2cccs2)cc(OC)c1OC | -1.2% (inactive) | – |
| CCOc1ccc(N2C(=O)C3Sc4[nH]c(=O)sc4C(/C=C/c4ccccc4)C3C2=O)cc1 (stereo not given) | 53.6% (active) | – |
| COC(=O)[C@H](Cc1ccccc1)NC(=O)N1Cc2ccccc2C[C@H]1C(=O)OC | 1.3% (inactive) | – |
| O=C(NCC1CCCO1)C1CCN(C2CCN(Cc3ccco3)CC2)CC1 (stereo not given) | 1.6% (inactive) | – |
| Cc1ccc(/C=C/S(=O)(=O)NCC(=O)O)cc1 | 4.8% (inactive) | – |
| COc1cc2[nH]c(=S)nc(NCCCOC(C)C)c2cc1OC | -2.4% (inactive) | – |
| CC1=C(C(=O)NC2CCCc3c2cnn3-c2cccc(C)c2C)OCCO1 (stereo not given) | -0.2% (inactive) | – |
| COc1ccc(/C=c2\s/c(=C/C(=O)c3ccc(C)cc3)[nH]c2=O)cc1OC | 77.2% (active) | – |
| O=C(CCN1C(=O)/C(=C/c2ccc(Cl)cc2)SC1=S)Nc1cccc(C(=O)O)c1 | 62.4% (inactive) | 2.3% |
| O=C1NN(c2ccccc2)C(=O)/C1=C\c1ccc(-c2cc([N+](=O)[O-])ccc2O)o1 | 53.6% (inactive) | 15% |
| N#C/C(=C/c1ccc(N2CCOCC2)o1)c1nc2ccccc2[nH]1 | 52.1% (active) | – |
| O=C(NC(Cc1ccccc1)C(=O)O)/C(=C\c1ccc(F)cc1)NC(=O)c1ccccc1 (stereo not given) | 12.8% (inactive) | – |
| N#Cc1c(NC(=S)NC(=O)c2ccccc2)sc2c1CCCC2 | 0.9% (inactive) | – |
| COc1ccc(NC(=S)NC(NC(=O)CCl)C(Cl)(Cl)Cl)c([N+](=O)[O-])c1 (stereo not given) | 7.2% (inactive) | – |
| O=C(CN1c2ccccc2Sc2ccccc21)N/N=C/c1ccc(Cl)cc1 | -1% (inactive) | – |
| O=Cc1ccc2noc(-c3ccc(Cl)cc3)c2c1 | 28.2% (inactive) | – |
| Cc1cccc2cc(C(c3nnnn3Cc3ccc4c(c3)OCO4)N3CCCC3)c(=O)[nH]c12 (stereo not given) | -1.7% (inactive) | – |
| Cc1cc(C(F)F)n2ncc(C(=O)NC3CCCCCC3)c2n1 | 3.7% (inactive) | – |
| O=C(NCc1ccc2c(c1)OCO2)c1ccc(CSCc2ccccc2Cl)o1 | 0.4% (inactive) | – |
| Oc1oc(-c2ccccc2)nc1C=Nc1ccccc1 | -1.4% (inactive) | – |
